# Test results: PubChem BioAssay AID504725 (Broad Institute, 2011)
# Entries with a potency or affinity are not part of this list. The source made the active and inactive calls. How the calls were made is not given here.
# Molecular target: KSHV LANA C-terminal domain (residues 932-1162) binding to LBS DNA (UniProt O40947)
# Test: inhibitors of C-LANA binding to LBS DNA, dose response, biochemical, fluorescence polarization, cherry-picked samples (AID 504725)
# Conditions: MBP-C-LANA / FAM-LBS DNA fluorescence polarization, percent change from plate compound-well median; series mostly up to 35 µM
row,Structure (SMILES),outcome
1,Nc1c(-c2ccccn2)cnn1-c1nc(-c2ccc(F)cc2)cs1,inactive
2,CCc1sc(C(=O)NNC(=O)CNC(=O)c2ccccc2F)cc1C,inactive
3,Oc1[nH]c2ccccc2c1N=Nc1ccccc1F,inactive
4,Cc1nnc2sc(-c3csc4c3CCCC4)nn12,inactive
5,O=S(=O)(O)c1cc(O)c2cc(Nc3ccccc3)ccc2c1,inactive
6,COc1ccc(OC)c(NC(=O)c2nnn(Cc3ccc(Br)cc3F)c2N)c1,inactive
7,COc1cc(C(=S)N2CCN(c3cccc(Cl)c3)CC2)ccc1O,inactive
8,CC(=O)OCCCn1c(C)[n+](C)c2cc(Cl)c(Cl)cc21,inactive
9,COC(=O)C1CCN(C(=O)COC(=O)Cc2c[nH]c3ccccc23)CC1,inactive
10,Brc1ccc(-c2noc(COc3ccc4c(c3)CCC4)n2)o1,inactive
11,COc1ccc(NS(=O)(=O)c2cccc3ccccc23)cc1,inactive
12,COc1cccc(C2CC(=O)Nc3cc4c(cc32)CCC4)c1 (stereo not drawn),inactive
13,CC(C)=C[C@@H]1C[C@H](C)[C@H]2CC[C@H](C)c3c(O[C@@H]4O[C@@H](C)[C@@H](O)[C@@H](O)[C@@H]4O)c(O)c(C)c1c32,inactive
14,O=C(NC1(O)C(=O)c2ccccc2C1=O)c1c(Cl)cccc1Cl,inactive
15,Cc1c(C)n(CCC(=O)O)c2ccccc12,inactive
16,Cc1cc(/C=N/Nc2ccc([N+](=O)[O-])cn2)c(C)n1-c1cccc(C(=O)O)c1,inactive
17,Cc1ccc(CSc2ncnc3onc(C)c23)cc1,inactive
18,CC(C)CN(C(=O)CSc1nncn1C)C1CCS(=O)(=O)C1 (stereo not drawn),inactive
19,O=C(O)C(c1ccccc1)N1C(=O)/C(=C\c2ccc(-c3cccc(Cl)c3)o2)SC1=S (stereo not drawn),inactive

row,Structure (SMILES),outcome
1,O=c1c2c(nc3cc(-c4ccc(F)cc4)[nH]n13)CCC2,inactive
2,CCOC(=O)c1sc(NC(=O)CSC(=S)N2CCN(C)CC2)nc1C,inactive
3,Cc1cc(C)n2nc(C(=O)OC(C)C(=O)c3cc(C)c(C)cc3C)nc2n1 (stereo not drawn),inactive
4,NC(=S)COc1ccccc1,inactive
5,Cc1nn(Cc2c(F)c(F)c(F)c(F)c2F)c(C)c1NC(=O)c1ccnn1C,inactive
6,COc1ccc(CCNC(=O)CCCNC(=O)Cn2cnc3sc(C)c(C)c3c2=O)cc1OC,inactive
7,Oc1ccc(-c2nc3ccccn3c2NCc2ccco2)cc1,inactive
8,COc1ccc(Br)cc1CNC(=O)CCCc1cn(C)c2ccccc12,inactive
9,O=C(Cn1c2ccccc2c2nc3n(c(=O)c21)CCS3)Nc1ccccc1C(F)(F)F,inactive
10,CCCc1nc(SC)[nH]c(=O)c1C,inactive
11,CC1=[N+](C)N(c2ccccc2)C(=O)C1N=C/C=C/c1ccccc1 (stereo not drawn),inactive
12,COC(=O)C1=COC(C)C2CN3CCc4c([nH]c5ccccc45)C3CC12 (stereo not drawn),inactive
13,Cc1cc(Cl)ccc1N1C(=O)CC(NNC(=O)c2cccnc2)C1=O (stereo not drawn),inactive
14,COc1ccc(C)cc1NC(=O)C(OC(=O)c1cnccn1)c1ccccc1 (stereo not drawn),inactive
15,CC1CCCN(C(=O)C(=O)c2cn(CC(=O)N3CCCCCC3)c3ccccc23)C1 (stereo not drawn),inactive
16,CCCc1cc(=O)oc2cc(C)cc(OCC(=O)O)c12,inactive
17,CCOC(=O)c1cnc(SC)nc1Sc1ccc(Cl)cc1Cl,inactive
18,Cc1ccc(C)c(OCC(=O)N(Cc2nnc(-c3ccccc3Cl)o2)C2CC2)c1,inactive
19,CCNC(=O)COC(=O)c1cccc(Br)c1,inactive
